# Assay outcomes from PubChem BioAssay.
# An excerpt weighted towards active compounds, which were near 8% of everything screened.
# Lassa entry inh = blocks Lassa virus binding to or entry into cells; Potency, µM (titrated, usually from 37.9 µM), inactives show at the highest dose activity change, negative = inhibition, hits mostly inhibitors; Lassa virus pseudotype entry inhibition, cell reporter; actives 1.2% (n = 300,000); AID 540256; calls by dose curve; tested in HEK293 cells; note: potency is the fitted concentration of half-maximal effect; % is set by controls: 0 for no effect and ±100 for the full control effect; nearly all actives have a fitted effect of over 50% in size
# HCV inh = blocks hepatitis C virus; Huh7.5.1 HCVcc-Cre infection, luciferase reporter, 44 h; Potency, µM (doses to about 41.8 µM), inactives show top-dose activity change, negative = inhibition, hits mostly inhibitors; actives 3.4% (n = 340,000); active = well fitted inhibition curve with a large enough effect; inconclusive = small, poorly fitted or top-dose-only effect, or another doubt; inactive = no such curve, though single readings can be large or run the other way; note: potency is the fitted concentration of half-maximal effect; % is set by controls: 0 for no effect and ±100 for the full control effect
#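 Infectious HCVcc-Cre (~0.5 moi) was added to cells just after compound, with cells seeded 4 h earlier at 1,000 per well. Luciferase activity after 44 h culture reported infection; substrate was incubated 15 min at room temperature before reading.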
# HCMV antiviral = human cytomegalovirus inhibition. activity change, negative = inhibition, % at 57.5 µM. HFF cells, HCMV-luciferase reporter, 72 h; active compounds read low. actives 4.5% (n = 410,000); in the data active = activity change below about -60%; inconclusive = no clear call, values can overlap the other calls; inactive = above about -39%; note: % is set by controls: 0 for no effect and ±100 for the full control effect
#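 HFF cells seeded 16 h at 37C, treated with compounds, infected with luciferase-reporter HCMV at MOI 1 PFU/cell; luciferase read at 72 h post infection, normalized to buffer-only and Salinomycin controls.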
# SARS PLP yeast = SARS-CoV PLP inhibition in yeast; Potency, µM (titrated, usually from 32.9 µM), inactives show top-dose activity, positive = growth rescue, usual class: activators; AID 485353; actives 0.19% (n = 330,000); S. cerevisiae expressing SARS-CoV PLpro, growth rescue; calls by dose curve; note: potency is the fitted concentration of half-maximal effect; 0% is about no effect; nearly all actives have a fitted effect of over 55% in size
# Marburg entry inh = blocks Marburg virus binding to or entry into cells; Marburg virus pseudotyped entry inhibition, cell reporter; Potency, µM (titrated, usually from 37.8 µM), inactives show at the highest dose activity change, negative = inhibition, usual class: inhibitors; actives 1.8% (n = 300,000); calls by dose curve; tested in HEK293 cells; note: potency is the fitted concentration of half-maximal effect; % is set by controls: 0 for no effect and ±100 for the full control effect
# FMDV inh = blocks foot and mouth disease virus | FMDV antiviral cell-based qHTS | Potency, µM (highest dose often 57.9 µM), for the others: at the highest dose activity change, negative = inhibition, actives largely listed as inhibitors | actives 1.2% (n = 410,000) | AID 1159524; calls by dose curve; tested in HEK293T cells; note: read-out not given here; potency is the fitted concentration of half-maximal effect; % is set by controls: 0 for no effect and ±100 for the full control effect; nearly all actives have a fitted effect of over 45% in size
# * hit, by the source's call; u = inconclusive; x = no result given; [ ] = dose if it differs, or a comment.
SMILES,Lassa entry inh,HCV inh,HCMV antiviral,SARS PLP yeast,Marburg entry inh,FMDV inh
Cc1cccc(-c2noc(-c3ccc(NCc4cccnc4)c([N+](=O)[O-])c3)n2)c1,-16.3%[46.1 µM],x,37.9,x,11.0%[46.1 µM],-12.3%
O=C(c1ccc2c3n(nc2c1)-c1ccc(Cl)cc1CO3)N1CCCCC1,x,0.1%,110.4,-19.2%,x,70.6%
CC(=O)C1=C(c2ccccc2)N(C(C)=O)n2c(C)nnc2S1,u,u,u,-3.3%,u,-20.2%
COC(=O)c1cc(C)nc2c1c(=O)nc(SCc1ccccc1F)n2C1CC1,-15.0%[46.1 µM],x,3.8,x,x,-27.4%
CCCC(=O)N1CC2(CCN(C(C)=O)CC2)c2c(n(C)c3cc(OC)ccc23)[C@H]1CO,x,x,12.3,x,x,x
NC(=S)N/N=C1\CC(c2ccc3c(c2)OCCO3)Oc2ccc(F)cc21 (stereo not drawn),u,u,-31.8,-1.8%,u,-25.5%
O=C(O)c1ccc(S(=O)(=O)NN=Cc2c[nH]c3ccccc23)cc1,x,x,6.7,x,x,-2.2%
CCC(C)c1ccc(C2C3=C(Nc4nc(N)[nH]c(=O)c42)c2ccccc2C3=O)cc1 (stereo not drawn),x,7.94µM*,-65.0*,-0.2%,x,10.6%
O=C(c1ccc2[nH]ccc2c1)N1CCOc2ccc(CN3CCN(c4ccccn4)CC3)cc2C1,x,x,x,x,x,25.1µM*
Fc1cccc(Nc2c3c(nc4ccccc24)CCC3)c1,u,-19.7%,-25.2,-0.7%,-1.7%[46.1 µM],-14.1%
CC(=O)Nc1cccc(Oc2ncnc3scc(-c4ccc(C(C)C)cc4)c23)c1,2.51µM*,u,u,-7.3%,2.82µM*,-18.4%
N[C@@H](Cc1ccccc1)c1nnc(SCc2ccccc2Cl)o1,19.1%,-2.8%,-69.9*,-0.7%,-16.2%,0.9%
COc1ccc(C(C#N)N2CCC(c3ccccc3)=N2)cc1 (stereo not drawn),3.5%[46.1 µM],17.3%,-72.8*,0.3%,u,1.8%
O=C(C1CCCN(S(=O)(=O)c2cccc3nsnc23)C1)N1CCc2ccccc2C1 (stereo not drawn),u,u,-12.1,-2.8%,-48.5%,25.1µM*
Cc1ccc2[nH]c3c(c2c1)CN(C(=O)CN1CCN(c2cccc(C)c2C)CC1)CC3,u,6.31µM*,19.8,-19.2%,u,u
CCN(CC)C(=O)c1cc(-c2ccc(Cl)cc2)on1,16.5%[46.1 µM],x,82.8,x,u,85.6%
CCC(C)c1ccc(NC(=O)C2CCN(c3ccc(C(F)(F)F)cn3)CC2)cc1 (stereo not drawn),-5.1%,-13.0%,-60.4*,9.7%,-11.0%,u
COc1cccc(-n2c(SCC(=O)Nc3c(C)cc(C)cc3C)nc3c([nH]c4ccccc43)c2=O)c1,u,x,-80.3*,x,x,-5.1%
COc1cccc(CC(=O)NCC2Cc3cc(Cl)cc(-c4ncccn4)c3O2)c1 (stereo not drawn),x,x,x,x,x,-11.5%
COc1ccc(NC(=O)CCSc2ccc(C)cc2)cc1S(=O)(=O)Nc1ccccc1Cl,12.6µM*,u,-32.9,4.6%,u,-7.4%
NC(N)=Nc1nc(-c2ccccc2)c2ccccc2n1,-22.9%[46.1 µM],-25.6%,-94.8*,-1.6%,u,-11.0%
Cc1cc(NC2CCCCC2)nc(NCc2ccccc2)n1,23.1µM*,u,-93.0*,u,11.6µM*,u
COc1ccc(N2CC(NC(=O)c3cc4ccccc4o3)CC2=O)cc1OC (stereo not drawn),23.6%[46.1 µM],x,-13.1,x,x,-19.4%
O=C(Cn1c2[n+](c3ccc(C(F)(F)F)cc31)CCCCC2)c1cccc([N+](=O)[O-])c1,x,-16.4%,1.9,-2.7%,x,1.2%
CC(Nc1nc(N2CCNCC2)nc2ccccc12)c1ccccc1 (stereo not drawn),u,10µM*,-36.0,0.6%,u,u
SMILES,Lassa entry inh,HCV inh,HCMV antiviral,SARS PLP yeast,Marburg entry inh,FMDV inh
CN1CCN(Cc2nc3ccccc3c(=O)n2CC#N)CC1,x,5.7%,19.1,1.0%,x,-9.2%
COc1ccc(-c2nc(SCCOc3cc(C)ccc3C(C)C)n3[nH]c(=O)cc3n2)cc1,1.4%[46.1 µM],x,6.8,x,x,u
O=c1cc(Nc2ccc3c(c2)OCO3)[nH]c(=O)n1-c1ccc(Br)cc1,-37.8%,u,-77.7*,16.5%,u,x
CC1=C(C(=O)N(C(C)C)C(C)C)CC(CC(=O)NC(c2ccccc2)c2ccccc2)C(=O)N1CCC1=CCCCC1 (stereo not drawn),x,x,-109.9*,x,x,u
Cc1cccc(N2CCN(C(=O)Cc3c(C(=O)O)c(C)cn3C)CC2C)c1 (stereo not drawn),10.6%[46.1 µM],x,-8.1,x,x,0.0%
CCSc1nnc(NC(=O)c2cccc(S(=O)(=O)N(C)c3ccccc3)c2)s1,3.7%,5.3%,48.7,3.3%,-14.5%,-9.8%
CCOC(=O)c1ccc(NC(=O)c2ccc(=O)n(Cc3cccc(C)c3)c2)cc1,u,x,-33.7,x,x,u
C/C(N)=C(/C#N)C(=O)CSc1nc2cc(Cl)ccc2c(=O)n1-c1ccc(C)cc1,-11.3%,7.08µM*,u,13.5%,3.3%,-17.4%
CCOc1ccc(CNC(=O)C2Cc3ccccc3N2C(=O)CC)cc1 (stereo not drawn),-21.3%[46.1 µM],x,4.3,x,x,-13.5%
